Source: PubChem (The Scripps Research Institute Molecular Screening Center)
The sample as a whole holds a higher share of hits than the screen did.
TbREL1 primary: TbREL1 RNA ligase inhibitors, primary screen, biochemical, FRET fluorescence. RNA-editing ligase 1, mitochondrial (Trypanosoma brucei brucei), P86926. inhibition, % at 9.66 µM. actives 0.49% (n = 89,000). TbREL1 RNA ligation;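 active = inhibition above the mean inhibition across all screened compounds plus 3 SD, cut at about 11% in these data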
Target sequence (P86926 whole entry, looked up): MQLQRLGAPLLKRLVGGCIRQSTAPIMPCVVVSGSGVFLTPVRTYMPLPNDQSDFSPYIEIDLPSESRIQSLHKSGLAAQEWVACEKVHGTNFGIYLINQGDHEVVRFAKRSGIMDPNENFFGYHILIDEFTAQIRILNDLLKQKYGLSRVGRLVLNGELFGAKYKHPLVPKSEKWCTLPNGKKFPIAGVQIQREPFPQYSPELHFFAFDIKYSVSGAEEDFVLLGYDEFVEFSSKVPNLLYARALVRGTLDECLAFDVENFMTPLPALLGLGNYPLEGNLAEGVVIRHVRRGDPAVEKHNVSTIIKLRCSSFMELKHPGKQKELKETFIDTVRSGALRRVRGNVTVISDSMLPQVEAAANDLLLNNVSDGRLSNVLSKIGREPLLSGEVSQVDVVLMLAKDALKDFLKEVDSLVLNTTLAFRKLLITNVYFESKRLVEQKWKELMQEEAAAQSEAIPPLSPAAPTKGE
TbREL1 confirm: TbREL1 RNA ligase inhibitors, confirmation, biochemical, FRET fluorescence, triplicate. shares compounds with TbREL1 primary. TbREL1 RNA ligation. inhibition, % at 9.66 µM. actives 37% (n = 390);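 active = mean inhibition across replicates above a set limit taken from the earlier primary screen, cut at about 11% in these data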
Large screens that a line does not name were inactive (follow-up assays come after a bar, where shown).

O=c1c2c(-c3ccco3)csc2nc(SCc2cn3cccnc3n2)n1-c1ccccc1	TbREL1 primary 23 | TbREL1 confirm inactive
COc1cc2c(cc1NC(=O)CSc1nnc(-c3ccccc3C)n1Cc1ccco1)oc1ccccc12	none
COc1ccc(C[C@@H]2CN3C(=NC[C@@H]3C)N2C[C@H](C)NC(=O)CCC2CCCCC2)cc1	none
O=C(Nc1cccc(Cl)c1)NC1CCCCC1	none
COc1ccc(N)cc1C#N	none
Cc1noc(C)c1NC(=O)Nc1ccc2c(c1)C(=O)N([C@@H](C)CO)C[C@@H](C)[C@H](CN(C)S(=O)(=O)c1ccc(F)cc1)OCCCC[C@H](C)O2	none
Nc1ccccc1SCc1cn2cccnc2n1	none
N#Cc1ccc(C(=O)Oc2coc(CSc3ncccn3)cc2=O)cc1	none
CNCC/C=C1/c2ccccc2CSc2ccccc21	none
CC(=O)c1ccc(Nc2ccc(-c3ccccc3F)nn2)cc1	TbREL1 primary 13 | TbREL1 confirm inactive
Cn1c(N)c(C(=O)CSc2nnc(C3CC3)n2Cc2ccccc2)c(=O)[nH]c1=O	none
COc1ccc(CN(CCN2CCOCC2)C(=O)c2cccc(F)c2)cc1OC	none
O=C(CCn1nnc(-c2cccs2)n1)N1CCCCC1	none
CC(c1ccccc1)N1CC[C@H]2C=CC[C@@H](C(=O)Nc3cccc(Cl)c3)[C@H]2C1=O (stereo partly drawn)	none
COC(=O)C1=C(C)N(Cc2ccccc2C(F)(F)F)C(=NCc2ccc(OC)cc2)NC1c1ccccc1 (stereo not drawn)	TbREL1 primary 13 | TbREL1 confirm 16
Cc1ccccc1CN1CCCCC(NC(=O)c2ccc3ccccc3c2)C1=O (stereo not drawn)	none
CC(=O)N1c2cc(S(=O)(=O)Nc3c(C)n(C)n(-c4ccccc4)c3=O)c(Br)cc2CC1C (stereo not drawn)	none
COC(=O)C1=C(C)N(Cc2ccccc2)C(=S)NC1c1cccc(OC)c1 (stereo not drawn)	none
Cc1cc(Cl)c(OCCCn2cncn2)c(Br)c1	none
CCc1ccc(OCCNc2cc(N3CCNC(C)C3)ccc2[N+](=O)[O-])cc1 (stereo not drawn)	TbREL1 primary 12 | TbREL1 confirm inactive
Cc1ccc(C(C)C)c(OCCNS(C)(=O)=O)c1	none
Cc1ccc(C(=O)C[n+]2cc(-c3ccc(C)cc3)n3c2CCCCC3)cc1	none
O=C1c2ccccc2C(=O)N1CCOc1ccccc1	none
COC(=O)[C@]12C[C@H](CC(=O)N3CCCCC3)C(=O)N(Cc3ccc(Cl)cc3Cl)C1=C[C@H](C1CCCC1)O[C@@H]2C	none
COCCCNCCCOc1ccc(Cl)cc1Br	TbREL1 primary 11 | TbREL1 confirm inactive
COc1ccc(-c2cc(NC(=O)Cc3c(C)[nH]c4ccccc34)ccc2Nc2cccnc2)cc1OC	none
COC[C@H]1CCCN1c1ccc2c(c1)O[C@@H]1CCN(C1)S2(=O)=O	none
COc1cccc(C(=O)Nc2ccc(F)c(F)c2F)c1	none
Cc1nc2ccc(NC(=O)c3c(Cl)cccc3Cl)cc2c(=O)[nH]1	none
Cc1nn(-c2ccccc2)c2sc(C(=O)NC3CCCCCC3)cc12	none
COC(=O)C1=C(C)N(Cc2ccc(Cl)cc2)C(=S)NC1c1ccccc1 (stereo not drawn)	none
COC(=O)[C@]12C[C@H](CC(=O)N3CCSCC3)C(=O)N(Cc3ccco3)C1=C[C@H](C1CCCC1)O[C@@H]2C	none
CN(C)CCCN(C(=O)c1ccc(S(=O)(=O)N2CCCCC2)cc1)c1nc2cc3c(cc2s1)OCO3	none
C=CCN(c1ccccc1)S(=O)(=O)c1cccc(C(=O)NC2CCC(O)CC2)c1 (stereo not drawn)	none
COc1ccc(NC(=O)CC2C(=O)N(c3ccc(OC)cc3)C(=O)N2C(C)C)cc1 (stereo not drawn)	none
O=C(Nc1cc(Cl)ccc1F)C1CCCN1S(=O)(=O)c1cccc2cccnc12 (stereo not drawn)	none
COC(=O)C1=C(C)N(C)C(=NCc2ccccc2C(F)(F)F)NC1c1ccc(F)cc1 (stereo not drawn)	none
CC(=O)N1CCN(c2cc(C)nc3nc(C)nn23)CC1	none
C=CCN1C(=O)[C@H](CC(=O)N2CCCC2)[C@@]2(C(=O)OCC)CCCC=C12	none
COC(=O)C1=C(C)N(Cc2ccccc2)C(=NCCCCO)N[C@H]1c1cccc(C(F)(F)F)c1	none
Cc1ccc(C(OCC(O)CN2CCCCC2)c2ccccc2)cc1 (stereo not drawn)	TbREL1 primary 13 | TbREL1 confirm inactive
Cn1c(N)c(C(=O)CSc2nnc(-c3c[nH]c4ccccc34)n2C2CC2)c(=O)[nH]c1=O	TbREL1 primary 15 | TbREL1 confirm inactive
Cc1ccc(CN2CCCCC(NC(=O)c3ccc(Br)cc3)C2=O)cc1 (stereo not drawn)	none
COC(=O)[C@]12C[C@H](CC(=O)N3CCSCC3)C(=O)N(Cc3ccco3)C1=C[C@H](COCc1ccccc1)O[C@@H]2C	none
COc1ccc(OC)c(-c2cc(C(=O)N3CCOCC3)no2)c1	TbREL1 primary 100 | TbREL1 confirm inactive
Cc1ccccc1C(=O)NC1CCCCN(C)C1=O (stereo not drawn)	none
CN(C)CCCN(C(=O)CCS(=O)(=O)c1ccccc1)c1nc2cc3c(cc2s1)OCO3	none
CCOC(=O)[C@@]12CCCC=C1N(CCc1ccc(Cl)cc1)C(=O)[C@H]2CC(=O)NCCCCc1ccccc1	none
C=CCNCCCCOc1c(Cl)cc(C)cc1Br	none
C[C@@H](NCCCn1cnc2c(OCc3ccccc3)ncnc21)c1cccc2ccccc12	TbREL1 primary 13 | TbREL1 confirm 13
Cc1cccc(OCC(O)Cn2c(=N)n(CCN3CCCCC3)c3ccccc32)c1 (stereo not drawn)	TbREL1 primary 12 | TbREL1 confirm inactive
CC(=O)c1ccc(NS(=O)(=O)c2ccccc2)cc1	none
CC(C)(C)NC(=O)[C@@H](c1cccnc1)N(C(=O)c1ccco1)c1ccc(C(C)(C)C)cc1	none
O=C(C1CCN(c2cncnc2)CC1)N1CCOCC1	none
CN(Cc1ccccc1)C(=O)OCc1cn(Cc2ccccc2Cl)nn1	none
O=C(O)c1cccc(S(=O)(=O)N(Cc2ccccc2)c2ccc(Cl)cc2)c1	none
COC(=O)C1=C(C)N(Cc2ccc(C(F)(F)F)cc2)C(=NCc2ccccc2C(F)(F)F)NC1c1ccccc1 (stereo not drawn)	TbREL1 primary 13 | TbREL1 confirm 14
Cc1ccc(S(=O)(=O)N2CCCC(C(=O)NCc3ccco3)C2)cc1 (stereo not drawn)	none
CN(c1ccc(OCC(=O)Nc2ccc3[nH]c(=O)[nH]c3c2)cc1)S(=O)(=O)c1ccc(Cl)cc1	none
CCC[C@H]1[C@@H](OC(=O)NCc2ccc(Cl)cc2)CC[C@@]23CCCN2C(=O)CCC[C@@H]13	none
C=CCNC(=O)C1CCN(c2cncnc2)CC1	none
O=C(CSc1nnc(-c2cccnc2)n1-c1ccc(Cl)cc1)Nc1cccc2ccccc12	none
O=[N+]([O-])c1ccc(CSc2nnc(-c3cccc(Cl)c3)n2Cc2ccco2)cc1	none
